Over roughly 8,300 sequences, “log2 fold change of degron read counts, EGFP-low vs EGFP+ sorted cells (limma voom), compound-induced degradation” has its median near -1.1; the highest 2% begin near 3.2. The sample as a whole holds a higher share of the highest values than the screen did.
T1: CRBN, Q96SW2
T1 chain: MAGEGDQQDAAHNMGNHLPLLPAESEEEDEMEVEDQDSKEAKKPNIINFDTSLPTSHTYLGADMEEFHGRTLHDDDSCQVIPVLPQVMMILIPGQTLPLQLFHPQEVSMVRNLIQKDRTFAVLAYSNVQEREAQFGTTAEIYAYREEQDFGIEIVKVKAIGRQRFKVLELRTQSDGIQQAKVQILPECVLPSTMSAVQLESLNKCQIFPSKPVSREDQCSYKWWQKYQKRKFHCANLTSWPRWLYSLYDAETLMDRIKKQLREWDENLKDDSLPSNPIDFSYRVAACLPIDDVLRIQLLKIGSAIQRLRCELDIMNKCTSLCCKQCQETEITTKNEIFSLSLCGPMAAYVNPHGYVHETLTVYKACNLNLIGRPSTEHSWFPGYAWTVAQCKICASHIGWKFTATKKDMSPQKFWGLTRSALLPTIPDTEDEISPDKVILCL


Molecular target: T1, CRBN, Q96SW2
Assay: log2 fold change of degron read counts, EGFP-low vs EGFP+ sorted cells (limma voom), compound-induced degradation; higher = more compound-induced degradation of the degron-EGFP fusion; degrons are variants of IKZF1/3 zinc finger 2; compound dose not given here
Details: Jurkat, 18 h
[1] = compound: compound 19 (5-tert-butyl-thalidomide)
[2] = compound: compound 22 (5-morpholino-thalidomide)
[3] = compound: compound 33 (diphenyl IMiD analogue)
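Note: pooled lentiviral library of zinc finger degron-EGFP fusions in mCherry-positive Jurkat cells, FACS-sorted after compound exposure, with degron abundance counted by next-generation sequencing.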

| Sequence | log2 fold change of degron read counts [1] | log2 fold change of degron read counts [2] | log2 fold change of degron read counts [3] | log2 fold change of degron read counts (compound: thalidomide) |
| --- | --- | --- | --- | --- |
| FLCNICGAAFTQKGNLLRHIKL [46F_47L_49N_50I_52G_53A_54A_55F_67L_, Q9UKT9] | -0.363 | -1.33 | 0.248 | 0.231 |
| FRCPICGRMFTQKGNLLRHIKL [46F_47R_49P_50I_52G_53R_54M_55F_67L_, Q9UKT9] | -1.98 | -1.28 | -0.201 | 0.319 |
| FHCNQCGHNFTQKGNLLRHIKL [46F_47H_49N_50Q_52G_53H_54N_55F_67L_, Q9UKT9] | -2.43 | -3.18 | -2.46 | -2.52 |
| FVCNICGAYFTQKGNLLRHIKL [46F_47V_49N_50I_52G_53A_54Y_55F_67L_, Q9UKT9] | -0.917 | -0.227 | 1.05 | 1.24 |
| FSCEQCGAHFTQKGNLLRHIKL [46F_47S_49E_50Q_52G_53A_54H_55F_67L_, Q9UKT9] | -1.34 | -2.19 | -1.26 | -1.95 |
| FTCPVCGACFTQKGNLLRHIKL [46F_47T_49P_50V_52G_53A_54C_55F_67L_, Q9UKT9] | 0.948 | 2.51 | 2.73 | 3.33 |
| FICPVCGACFTQKGNLLRHIKL [46F_47I_49P_50V_52G_53A_54C_55F_67L_, Q9UKT9] | -0.981 | 2.06 | 2.04 | 2.16 |
| FECPVCGACFTQKGNLLRHIKL [46F_47E_49P_50V_52G_53A_54C_55F_67L_, Q9UKT9] | 0.122 | -0.609 | 2.52 | 2.75 |
| FWCDICGAHFTQKGNLLRHIKL [46F_47W_49D_50I_52G_53A_54H_55F_67L_, Q9UKT9] | 2.34 | 3.41 | 0.744 | -0.669 |
| FCCDICGAHFTQKGNLLRHIKL [46F_47C_49D_50I_52G_53A_54H_55F_67L_, Q9UKT9] | 0.131 | -0.464 | -0.191 | -0.916 |
| FECDICGAHFTQKGNLLRHIKL [46F_47E_49D_50I_52G_53A_54H_55F_67L_, Q9UKT9] | -1.93 | -3.04 | -0.896 | -0.791 |
| FYCDICGAHFTQKGNLLRHIKL [46F_47Y_49D_50I_52G_53A_54H_55F_67L_, Q9UKT9] | 2.51 | 3.38 | 0.931 | -1.03 |
| FNCDICGAHFTQKGNLLRHIKL [46F_47N_49D_50I_52G_53A_54H_55F_67L_, Q9UKT9] | 0.871 | -0.896 | -1.51 | -1.76 |
| FQCDICGAHFTQKGNLLRHIKL [46F_47Q_49D_50I_52G_53A_54H_55F_67L_, Q9UKT9] | -1.42 | -0.152 | -0.605 | 1.82 |
| LCCNQCGFRCTQKGNLLRHIKL [46L_47C_49N_50Q_52G_53F_54R_55C_67L_, Q9UKT9] | -1.39 | -1.65 | -1.27 | -1.01 |
| FTCEICGAFFTQKGNLLRHIKL [46F_47T_49E_50I_52G_53A_54F_55F_67L_, Q9UKT9] | -0.327 | 0.0883 | 0.985 | 1.57 |
| FDCNICGAFFTQKGNLLRHIKL [46F_47D_49N_50I_52G_53A_54F_55F_67L_, Q9UKT9] | -1.62 | -1.63 | -0.882 | -0.692 |
| LDCEICGFECTQKGNLLRHIKL [46L_47D_49E_50I_52G_53F_54E_55C_67L_, Q9UKT9] | -1.93 | -2.68 | -2.74 | -1.97 |
| FQCNICGAKFTQKGNLLRHIKL [46F_47Q_49N_50I_52G_53A_54K_55F_67L_, Q9UKT9] | -1.16 | 1.71 | -0.442 | 3.26 |
| FTCPICGAKFTQKGNLLRHIKL [46F_47T_49P_50I_52G_53A_54K_55F_67L_, Q9UKT9] | 0.0311 | 2.04 | -0.046 | 2.35 |
| FNCPICGAKFTQKGNLLRHIKL [46F_47N_49P_50I_52G_53A_54K_55F_67L_, Q9UKT9] | 2.07 | 0.6 | -1.08 | 0.72 |
| FMCPICGAKFTQKGNLLRHIKL [46F_47M_49P_50I_52G_53A_54K_55F_67L_, Q9UKT9] | -0.0561 | 0.0581 | 0.821 | 0.888 |
| FQCPICGAKFTQKGNLLRHIKL [46F_47Q_49P_50I_52G_53A_54K_55F_67L_, Q9UKT9] | 0.535 | 3 | 0.562 | 3.44 |
| FCCPICGAKFTQKGNLLRHIKL [46F_47C_49P_50I_52G_53A_54K_55F_67L_, Q9UKT9] | 2.65 | 2.05 | 0.122 | 2.09 |
| FYCNICGAKFTQKGNLLRHIKL [46F_47Y_49N_50I_52G_53A_54K_55F_67L_, Q9UKT9] | 1.97 | 2.19 | -0.298 | -0.655 |
| FVCPICGAKFTQKGNLLRHIKL [46F_47V_49P_50I_52G_53A_54K_55F_67L_, Q9UKT9] | -0.253 | 1.93 | -0.152 | 2.45 |
| FACPICGAKFTQKGNLLRHIKL [46F_47A_49P_50I_52G_53A_54K_55F_67L_, Q9UKT9] | 3.43 | 1.44 | -1.12 | 0.992 |
| FSCPICGAKFTQKGNLLRHIKL [46F_47S_49P_50I_52G_53A_54K_55F_67L_, Q9UKT9] | 2.33 | 1.67 | -0.456 | 1.28 |
| FMCNICGAKFTQKGNLLRHIKL [46F_47M_49N_50I_52G_53A_54K_55F_67L_, Q9UKT9] | -1.58 | -1.36 | -0.574 | -0.374 |
| FGCPICGAKFTQKGNLLRHIKL [46F_47G_49P_50I_52G_53A_54K_55F_67L_, Q9UKT9] | 3.59 | 1.76 | -0.616 | 1.31 |
